This note sets out measurements from PubChem BioAssay.

The structures appear in SMILES notation. Active and inactive are the calls of the source.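 Rule for the calls, unless noted: active = compound that reduces growth-factor-driven endothelial tube area in a mixed cell culture, no cutoff stated; inactive = the rest.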

A short description of assay [1]: Wnt pathway potentiators raising nuclear beta-catenin – imaging, WNT3A-conditioned medium, mouse C2C12, NPC library, primary screen (AID 1117326; in the data active = nuclear beta-catenin stimulation mostly above about 4.2%, no sharp cut-off; inactive = mostly below about 10%; note: reference of the scale not given here). As to conditions: stronger effect = higher value.
A short description of assay [2]: stimulators of insulin release from INS-1E, primary screen, cell-based, 5 mM glucose, NPC library (AID 1117329;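 active = compound raises insulin release from rat beta cells at 5 mM glucose, no numeric limit stated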; note: reference of the scale not given here). As to conditions: rat INS-1E insulin secretion, at 10 µM, stronger effect = higher value.
A short description of assay [3]: growth inhibition of GSK3B-pretreated HCT116 cells – cell-based, CellTiter-Glo, 0.2 to 20 µM (AID 1117336;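 active = compounds lowering colon cancer cell viability after pretreatment blocking the GSK3B kinase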). As to conditions: HCT116 viability after GSK3B inhibitor, at 20 µM, stronger effect = higher value. In general terms: Cellular ATP, detected with luciferase, serves as a proxy for viable cell number.
Assay [4] can be described thus: inhibition of endothelial tube formation, primary screen, imaging, VEGF stimulated, CD31 staining, tube area, NPC library (AID 1117340). As to conditions: VEGF-stimulated ADSC/ECFC co-culture, at 10 µM, stronger effect = higher value.
Assay [5] is described as follows: GLP1 release stimulators, primary, NCI-H716, NPC library (AID 1117341;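 active = compound raises GLP1 secretion from the human gut endocrine cells, with no numeric limit stated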; note: reference of the scale not given here). As to conditions: NCI-H716 cells, at 10 µM, stronger effect = higher value.
Assay [6] in a line: HCT116 colon cancer cell growth inhibition, primary screen, CellTiter-Glo luminescence, NPC library (AID 1117342;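 active = compounds that lower survival of HCT116 colon cancer cells in the luminescence readout, no numeric limit stated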). As to conditions: at 20 µM (top of the series).
Assay [7] can be described thus: reduced SW480 viability measured with CellTiter-Glo, NPC library, primary (AID 1117343;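 active = compounds that lower viability of the colon cancer cells in the luminescence readout, with no numeric limit stated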). As to conditions: CellTiter-Glo luminescence; at 20 µM (top of the series).
The nature of assay [8]: NPC library primary testing for decreased DLD-1 cell viability via CellTiter-Glo (AID 1117346;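 active = compounds that lower survival of DLD-1 colon cancer cells in the luminescence readout, no cutoff given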). As to conditions: DLD-1 viability, CellTiter-Glo luminescence; at 20 µM (top of the series).

For the molecule `CCCSS/C(CCO)=C(\C)N(C=O)Cc1cnc(C)nc1N`, the nuclear beta-catenin stimulation in assay [1] (at 10 µM) was -1.4% (inactive); in assay [1] (stimulation, at 2 µM) it was -0.7%. Moreover, in assay [2], the insulin secretion stimulation is 10.2% (inactive). The viability decrease in assay [3] is 33.3% (inactive). The tube area decrease in assay [4] was 55.3% (active). Further, the GLP1 secretion stimulation in assay [5] was -4.8% (inactive). In assay [6], the inhibition of viability is 19.1% (inactive). Also, the viability decrease (inhibition) in assay [7] was 45.4% (inactive); in assay [8], 65.6% (active).

`O=C(O)c1ccccc1S`: the nuclear beta-catenin stimulation in assay [1] (at 10 µM) was 4.7% (inactive); in assay [1] (stimulation, at 2 µM), -1.3%. In addition, the insulin secretion stimulation in assay [2] is -0.1% (inactive). Also, in assay [3], the viability decrease was 1% (inactive). Also, in assay [4], the tube area decrease is 13.4% (inactive). Besides, the GLP1 secretion stimulation in assay [5] is -1.4% (inactive). The inhibition of viability in assay [6] was 2.1% (inactive). Further, the figures for the viability decrease (inhibition) in assay [7] and in assay [8] were 31.6% (inactive) and -3.4% (inactive), respectively.

As for `Cc1cccc(OCC(O)CNC(C)(C)C)c1C` (centres undefined), the nuclear beta-catenin stimulation in assay [1] (at 10 µM) was -0.4% (inactive); in assay [1] (stimulation, at 2 µM), 0.2%. Also, the insulin secretion stimulation in assay [2] is 1% (inactive). Besides, the viability decrease in assay [3] was -0.4% (inactive). For the same molecule, the tube area decrease in assay [4] is 18.2% (inactive). In addition, in assay [5], the GLP1 secretion stimulation is -1% (inactive). Besides, the inhibition of viability in assay [6] was 23.8% (inactive). The viability decrease (inhibition) is 24.5% (inactive) in assay [7] and 8.8% (inactive) in assay [8].

With `O=S(=O)(O)c1ccc(O)cc1`, the nuclear beta-catenin stimulation in assay [1] (at 10 µM) is 0.1% (inactive); in assay [1] (stimulation, at 2 µM), 2%. Also, the insulin secretion stimulation in assay [2] is -2.6% (inactive). Also, the viability decrease in assay [3] is -3.65% (inactive). The tube area decrease in assay [4] was 5.3% (inactive). The GLP1 secretion stimulation in assay [5] was -0.7% (inactive). The inhibition of viability in assay [6] was -4% (inactive). Besides, the viability decrease (inhibition) in assay [7] is 11.5% (inactive); in assay [8], -5.95% (inactive).

Turning to `O=C(NN1CCCC1)NS(=O)(=O)c1ccc(Cl)cc1`, the nuclear beta-catenin stimulation was -0.5% (inactive) in assay [1] (at 10 µM) and -0.1% in assay [1] (stimulation, at 2 µM). Also, the insulin secretion stimulation in assay [2] is 33.9% (active). For the same molecule, the viability decrease in assay [3] was -3.1% (inactive). Further, in assay [4], the tube area decrease is 7% (inactive). For the same molecule, the GLP1 secretion stimulation in assay [5] was -1.1% (inactive). For the same molecule, the inhibition of viability in assay [6] was 14.2% (inactive). For the same molecule, the values for the viability decrease (inhibition) in assay [7] and in assay [8] were 0% (inactive) and -2.8% (inactive), respectively.

As for `CC1(C)CO[C@@H](CC(=O)O)CN1`, the nuclear beta-catenin stimulation in assay [1] (at 10 µM) is -0.7% (inactive); in assay [1] (stimulation, at 2 µM) it was 0.1%. In assay [2], the insulin secretion stimulation was 0.5% (inactive). In addition, the viability decrease in assay [3] was -0.8% (inactive). The tube area decrease in assay [4] is -11.6% (inactive). The GLP1 secretion stimulation in assay [5] is -0.1% (inactive). Besides, the inhibition of viability in assay [6] was 7.17% (inactive). In addition, the viability decrease (inhibition) was -7% (inactive) in assay [7] and -1% (inactive) in assay [8].

Turning to `C[N+]1(CC2COC(c3ccccc3)(c3ccccc3)O2)CCCCC1` (centres undefined), the nuclear beta-catenin stimulation in assay [1] (at 10 µM) was 1.5% (inactive); in assay [1] (stimulation, at 2 µM), -0.6%. The insulin secretion stimulation in assay [2] was 6.4% (inactive). The viability decrease in assay [3] is 7.4% (inactive). Further, the tube area decrease in assay [4] was -12.8% (inactive). Further, in assay [5], the GLP1 secretion stimulation was 0.7% (inactive). In assay [6], the inhibition of viability was 23.2% (inactive). Further, the viability decrease (inhibition) in assay [7] was 10.8% (inactive); in assay [8], 0.5% (inactive).

Turning to `O=C(OC1C[C@@H]2CC3C[C@@H](C1)N2CC3=O)c1c[nH]c2ccccc12` (some centres undefined), the nuclear beta-catenin stimulation in assay [1] (at 10 µM) was -1.1% (inactive); in assay [1] (stimulation, at 2 µM) it was -0.5%. The insulin secretion stimulation in assay [2] was 10.8% (inactive). For the same molecule, the viability decrease in assay [3] is 4.3% (inactive). Besides, the tube area decrease in assay [4] was -15.2% (inactive). In addition, the GLP1 secretion stimulation in assay [5] was 0.9% (inactive). The inhibition of viability in assay [6] is 42% (inactive). The viability decrease (inhibition) in assay [7] was 12.6% (inactive); in assay [8], 17.7% (inactive).

Regarding `Cc1onc(-c2c(Cl)cccc2Cl)c1C(=O)Cl`, the nuclear beta-catenin stimulation in assay [1] (at 10 µM) was -0.1% (inactive); in assay [1] (stimulation, at 2 µM) it was 0.5%. Also, the insulin secretion stimulation in assay [2] was 1.5% (inactive). In addition, in assay [3], the viability decrease was -3.8% (inactive). Further, in assay [4], the tube area decrease was 54.1% (active). The GLP1 secretion stimulation in assay [5] is 5.9% (inactive). In assay [6], the inhibition of viability is 13.6% (inactive). In addition, the viability decrease (inhibition) is 17% (inactive) in assay [7] and -2.5% (inactive) in assay [8].

For `CCN1C(=O)c2ccccc2C1Nc1ccc(OCCN2CCCCC2)cc1` (centres undefined), the nuclear beta-catenin stimulation is 0.7% (inactive) in assay [1] (at 10 µM) and 0.3% in assay [1] (stimulation, at 2 µM). Besides, in assay [2], the insulin secretion stimulation is 18.5% (inactive). The viability decrease in assay [3] is 10.5% (inactive). For the same molecule, the tube area decrease in assay [4] was 14.2% (inactive). Also, in assay [5], the GLP1 secretion stimulation is 7.7% (inactive). In assay [6], the inhibition of viability was 47.4% (inactive). Besides, the viability decrease (inhibition) in assay [7] is 13.4% (inactive); in assay [8], -3.1% (inactive).

For the molecule `Cc1ccc(C(=O)C(=O)O)cc1C`, the nuclear beta-catenin stimulation is 1% (inactive) in assay [1] (at 10 µM) and 1.8% in assay [1] (stimulation, at 2 µM). The insulin secretion stimulation in assay [2] was 2.9% (inactive). For the same molecule, the viability decrease in assay [3] was -10.8% (inactive). The tube area decrease in assay [4] is -6.7% (inactive). In addition, the GLP1 secretion stimulation in assay [5] was -3.1% (inactive). Moreover, in assay [6], the inhibition of viability is -6.7% (inactive). For the same molecule, the viability decrease (inhibition) was 17.4% (inactive) in assay [7] and -5% (inactive) in assay [8].

Turning to `CCCCCCCCCC(=O)O`, the nuclear beta-catenin stimulation in assay [1] (at 10 µM) was -1.9% (inactive); in assay [1] (stimulation, at 2 µM), 0.7%. The insulin secretion stimulation in assay [2] was 3.3% (inactive). Besides, the viability decrease in assay [3] was -11.4% (inactive). The tube area decrease in assay [4] is -24.1% (inactive). In addition, the GLP1 secretion stimulation in assay [5] was 1.6% (inactive). Also, the inhibition of viability in assay [6] is 7.9% (inactive). Besides, the values for the viability decrease (inhibition) in assay [7] and in assay [8] were 49.5% (inactive) and 4.9% (inactive), respectively.

For `CC(=O)c1ccc(OCC(=O)N2CCCCC2)cc1`, the nuclear beta-catenin stimulation is 1.1% (inactive) in assay [1] (at 10 µM) and -0.3% in assay [1] (stimulation, at 2 µM). For the same molecule, the insulin secretion stimulation in assay [2] is 0.25% (inactive). Further, in assay [3], the viability decrease is 7.4% (inactive). The tube area decrease in assay [4] was 7% (active). For the same molecule, in assay [5], the GLP1 secretion stimulation is 0.7% (inactive). Besides, in assay [6], the inhibition of viability is -3.4% (inactive). The viability decrease (inhibition) was -3.6% (inactive) in assay [7] and -2.8% (inactive) in assay [8].

`COc1cc(C(=S)N2CCOCC2)cc(OC)c1OC`: the nuclear beta-catenin stimulation in assay [1] (at 10 µM) is -0.6% (inactive); in assay [1] (stimulation, at 2 µM), 2%. In assay [2], the insulin secretion stimulation was 1.5% (inactive). Besides, in assay [3], the viability decrease is -0.85% (inactive). In addition, in assay [4], the tube area decrease was -15.3% (inactive). The GLP1 secretion stimulation in assay [5] was -0.3% (inactive). Also, the inhibition of viability in assay [6] was -1.2% (inactive). Also, the viability decrease (inhibition) is 9.6% (inactive) in assay [7] and 1.7% (inactive) in assay [8].

Regarding `Nc1ccc(S(=O)(=O)Nc2ccccc2)cc1`, the nuclear beta-catenin stimulation in assay [1] (at 10 µM) was 1% (inactive); in assay [1] (stimulation, at 2 µM) it was 0.9%. Moreover, in assay [2], the insulin secretion stimulation was -2.7% (inactive). In addition, the viability decrease in assay [3] is -9.8% (inactive). The tube area decrease in assay [4] is 10.5% (inactive). The GLP1 secretion stimulation in assay [5] is 3.7% (inactive). Besides, in assay [6], the inhibition of viability was -1.7% (inactive). Also, the viability decrease (inhibition) in assay [7] is 5.2% (inactive); in assay [8] it was 0.95% (inactive).

Regarding `CC(=O)Nc1ccc(OC(=O)c2ccccc2OC(C)=O)cc1`, the nuclear beta-catenin stimulation in assay [1] (at 10 µM) is 0.6% (inactive); in assay [1] (stimulation, at 2 µM) it was 14%. Besides, in assay [2], the insulin secretion stimulation is 4.1% (inactive). In assay [3], the viability decrease is 0.8% (inactive). Further, in assay [4], the tube area decrease is -15.2% (inactive). In addition, in assay [5], the GLP1 secretion stimulation was -1.2% (inactive). Besides, the inhibition of viability in assay [6] was -5.8% (inactive). The viability decrease (inhibition) in assay [7] was -3% (inactive); in assay [8], -10.1% (inactive).
